Here are results for 66 compounds from ChEMBL document CHEMBL4513216, “Probing the Open Global Health Chemical Diversity Library for Multistage-Active Starting Points for Next-Generation Antimalarials” (ACS Infect Dis, 2020).

In all, about 69,000 compounds went through this assay and about 8,600 (12%) showed an effect of 50% or more. This excerpt belongs to a sample that is enriched for strong results.

The subject of the assay is Plasmodium berghei. Briefly: Screen against P. berghei liver stage (PbLuc), transformed with Luciferase, at 10uM. It counts as functional, HepG2. The conditions noted are these: tested at 10 uM.
Turning to `c1cc(CNc2ncc(-c3cnccn3)c([C@@H]3CCCO3)n2)ccn1`, the INHIBITION is reported as 5.34%.
Take `CN(Cc1ccc(Cl)s1)C1CCCN(c2cccnn2)C1` (stereo unspecified): the INHIBITION is reported as 17.4%.
The same measure for `Cc1cc(NCc2ccc(N3CCNC(=O)C3)cc2)nc(C)n1`: 61.8%; for `Cn1cc(CN2CCC(F)(F)C3(CCN(c4ncc(F)cn4)C3)C2)cn1` (stereo unspecified): 12.5%.
With `CN(C)c1nc(CNC(=O)N[C@H](CO)c2ccccc2)cs1` the figure was -42%; with `CC(C)c1ccc(OCCC(=O)N2CCC(C(=O)N(C)C)CC2)cc1`, -37.55%; with `Fc1cccc(CN2CCC3(CCCN3c3ncccn3)CC2)c1`, 42.4%.
The same measure for `CN(C)CC(=O)N1C[C@@H]2CC[C@H](Oc3ccccc3)[C@@H]2C1`: -21.4%.
`COC(=O)c1cccc(C(=O)NCc2ccc3c(c2)CCCN3C)c1`: the INHIBITION is recorded as 34.7%.
The same measure for `CC(C(=O)N1CCCN(c2ccc(C#N)cc2)CC1)n1cccn1` (stereo unspecified): 10%; for `O=C(NCCNc1ncccn1)N1CCCC1c1ccc(F)cc1` (stereo unspecified): 6.11%.
With `CN1CCOC(CN(C(=O)CCc2cnn(C)c2)c2nccs2)C1` (stereo unspecified) the figure was 62.6%.
The same measure for `COc1cccc(CN2CCC3(CC2)CCN(c2ncc(F)cn2)C3)c1`: 40.8%; for `CNC(=O)CN1CCCC12CCN(C(=O)c1ccc(F)cc1)CC2`: 42.4%; for `Cc1ccc(C(=O)N2CCC3(CCC(=O)N(CCCO)C3)CC2)c(O)c1`: -45%.
Consider `COc1cc(S(=O)(=O)N2CCc3cc(Br)ccc32)cc(C(=O)O)c1OC`, for which the INHIBITION is 62.6%.
With `NCC(=O)N1CCCC(c2ccnc(Nc3cnccn3)n2)C1` (stereo unspecified) the figure was 18.9%; with `CCc1ccc(C(CNC(=O)c2c(C)noc2C)N(C)C)cc1` (stereo unspecified), 58.9%; with `O=C(CO)N1C[C@H]2CN(Cc3cccc(F)c3)C(=O)[C@H]2C1`, 40.4%.
The same measure for `COCCn1ccc(NCc2sccc2C)n1`: -60.1%; for `c1cc(CNc2nnc(Cc3ccsc3)o2)cs1`: -86.6%.
The same measure for `CCC(C(=O)NCc1csc(N2CCOCC2)n1)n1cccn1` (stereo unspecified): 57.5%; for `O=C(CN(CC(O)c1ccc(F)cc1)C1CC1)NC1CCOCC1` (stereo unspecified): 22.6%; for `CSCC(=O)N1CCCC(c2cc(C)[nH]n2)C1` (stereo unspecified): 28%.
Turning to `CN1CCCCC1c1ncc2c(n1)CCN(CCCc1ccccc1)C2` (stereo unspecified), the INHIBITION is 26.8%.
For the compound `O=C(NCc1ccco1)[C@H]1C[C@@H]2CCN(c3nncs3)C[C@H]2O1`, the INHIBITION stood at 13.5%.
As for `COc1ccc(CN)c(OC(F)F)c1`, the INHIBITION is recorded as 48.9%.
The same measure for `Cn1cc(C2CCCN2C(=O)Cc2coc(-c3ccccc3)n2)cn1` (stereo unspecified): 13.9%.
For the compound `CC(C)C(=O)NCCC(=O)N1CCN(c2ccccn2)CC1`, the INHIBITION is listed as 24.1%.
With `CCc1nnc(CNC(=O)CCN2CCN(c3cccc(C)c3)CC2)s1` the figure was 52.1%.
For the compound `Cc1ccccc1C(=O)NC[C@@H]1CCN(C(=O)C2(O)CCCC2)C[C@H]1O`, the INHIBITION is listed as 69.3%.
The same measure for `C=C(Cl)CN(C)C1CCN(CCc2ccccn2)CC1`: 35.9%; for `Cc1cc(S(=O)(=O)N2C[C@H](C3CC3)[C@@H](N)C2)c(C)s1`: 1.71%; for `Cc1ccc(N2CCC3(CC2)CCN(C2CCOC2)CC3)nn1` (stereo unspecified): 8.85%.
With `COCCN(Cc1cnn(C)c1)C(=O)C1COc2c(cccc2OC)C1` (stereo unspecified) the figure was 22.3%; with `CO[C@@H]1CC[C@H]2[C@H]1OCCN2CC1CC1`, 23.6%; with `CCC(=O)N1CCCC1c1nccnc1Nc1ncccn1` (stereo unspecified), 42.6%.
With `O=C(O)c1nc(SCc2ccccc2)ncc1Br` the figure was 32.4%.
As for `CCc1ccc(CC)c(NCc2cnc(N3CCOCC3)nc2)c1`, the INHIBITION came out at -36.4%.
With `Cc1cc(CN2C[C@@H]3CC[C@H]2CN(Cc2c(C)noc2C)C3)ccc1F` the figure was -63.6%.
With `COc1ccc(Oc2nccc3occc23)cc1CN1CCCC1` the figure was -4.23%; with `Cc1[nH]/c(=N\C(=O)c2csc(NC3CCCC3)n2)sc1C`, 83.8%.
For the compound `CCS(=O)(=O)N1Cc2nccn2CC(Cn2cccn2)C1` (stereo unspecified), the INHIBITION is listed as 37.5%.
The same measure for `CCc1ncnc(N2CCOCC2C2CC2)c1F` (stereo unspecified): 57.5%; for `Cc1nsc(N2CCN(C(=O)Nc3cccc(F)c3)CC2)n1`: 68.3%.
The same measure for `CS(=O)(=O)N1CCOC2(CCCN(c3cnccn3)C2)C1` (stereo unspecified): -14%; for `O=C(NC[C@H]1OC[C@@H](NC2COC2)[C@@H]1O)C1CCCC1`: 29%.
With `Cc1ncnc2c1CCN(Cc1nccs1)CC2` the figure was 8.85%; with `Cn1cccc1C(=O)NC[C@]12COC[C@H]1CN(Cc1nccs1)C2`, -30.6%; with `COC(=O)c1cc(C)nc(N2CCN(Cc3cc(C(C)C)no3)CC2)n1`, 23.1%.
With `Cc1ncsc1CNC(=O)NCC1(c2ccc3c(c2)OCO3)CC1`, the INHIBITION was determined as 70.2%.
With `COc1ccc(C)cc1NC(=O)Nc1cnc(N2CCN(C)CC2)nc1` the figure was 38.7%; with `CN(C)CCNC(=O)Cn1cnc2cc(NC(=O)C3CC3)ccc21`, 4.48%.
The same measure for `Cc1ccc(CN(CCCN2CCOCC2)Cc2cnc(C)n2C)o1`: -11.7%; for `CCC(Nc1cccc(Oc2ccc(C#N)cc2)c1)C(N)=O` (stereo unspecified): 29.6%; for `C[C@H](NC(=O)N1CCC(Cc2ccccc2)CC1)C(=O)O`: 27.5%.
The same measure for `Cc1ccn2cc(C(=O)N3CCCC(Cn4cc(CO)nn4)C3)nc2c1` (stereo unspecified): 36.7%; for `CCOc1ccccc1CNC1CCCN(Cc2noc(C)n2)C1` (stereo unspecified): 21.5%.
For `Cc1cnc(C(=O)N2C[C@H](N3CCOCC3)[C@@H]3OCCC[C@@H]32)cn1`, the INHIBITION amounted to 45.7%.
The same measure for `Cc1ccc(CN2C[C@@H](N(C)C)[C@H]3OCCC[C@H]32)o1`: -37.9%.
Take `CC(=O)N1CCC(C)(c2cc(C(=O)NCC(C)(C)C)nc(C)n2)CC1`: the INHIBITION is given as 37.9%.
Turning to `CN(CCCOc1ccccc1)C(=O)c1csc(-c2nnc[nH]2)n1`, the INHIBITION is given as 53.9%.
The same measure for `CCc1ccc(C(=O)N2C[C@@H]3COC[C@@H](C(=O)NC)[C@@H]3C2)cc1`: 6.83%; for `CCC(CO)NCc1ccc(-c2ccccc2F)o1` (stereo unspecified): 73.5%; for `CC(=O)N(C)Cc1cccc(NC(=O)CCCc2nc(C(C)C)no2)c1`: -32.9%.
The same measure for `Cn1ccc(C(=O)NCc2cccc(Cn3ccnc3)c2)cc1=O`: 31.4%.
